Measurements published in PubChem BioAssay (NCATS).
Results filed as inconclusive are left out. Calls of active or inactive are those of the source. Unless noted, calls follow the shape of the dose curve; as a rule, active = well fitted inhibition curve with a large enough effect; inconclusive = small, poorly fitted or top-dose-only effect; inactive = flat fitted curve, though single readings scatter.

Columns and labels:
[1] = molecular target: Glucocorticoid receptor (Homo sapiens) (UniProt P04150); experiment: GR-EFC Redistribution (AID 451; calls by dose curve; also: potency is read from the fitted curve at half-maximal effect); settings: CHO-K1 GR-EFC translocation, beta-gal luminescence, 2 h
How it was run: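 CHO-K1 cells expressing nuclear EA and GR-ED fragments of b-gal; compounds titrated up to 46 uM final, 2 h at 37 C. GR nuclear translocation read as complemented b-gal luminescence after 1 h RT detection.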

[2] = molecular target: Mitogen-activated protein kinase 10 (Mus musculus) (UniProt Q61831); experiment: JNK3 AlphaScreen Assay (AID 530; active = well fitted curve in either direction with a large enough effect, not every such curve was filed as active;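 also: kinase came from lysate of stimulated human HepG2 cells; signal reports phosphorylation of biotinylated GST-cJun 1-79 at Ser73 with 10 µM ATP; % is scaled to controls: 0 for no effect and ±100 for the full control effect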); settings: JNK3 lysate, c-Jun phosphorylation; series mostly up to 25.6 µM
How it was run: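 Pre-activated (IL-1β/TNFα) JNK3 in HepG2 lysates phosphorylates biotin-GST-cJun(1-79), 10 uM ATP; anti-phospho-cJun(Ser73) AlphaScreen read at room temperature, pH 7.6 Tris buffer. Compounds pre-incubated 15 min as titrations.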

[3] = qHTS Assay for Lipid Storage Modulators (AID 1519; calls by dose curve; as to activity change, negative = inhibition: % is scaled to controls: 0 for no effect and ±100 for the full control effect); settings: Drosophila S3 cells, BODIPY lipid droplet/cell ratio, laser cytometry, cells loaded with oleic acid
How it was run: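 Cells seeded at 5,000 per well were treated with compounds over a concentration series and loaded with oleic acid (400 uM, as added). Lipid droplet fluorescence (488 nm excitation, 500-530 nm channel) was read by laser-scanning cytometry and normalized to 20 uM Triacsin C.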

[4] = molecular target: Ubiquitin carboxyl-terminal hydrolase 1 (Homo sapiens) (UniProt O94782); experiment: Inhibitors of USP1/UAF1: Pilot qHTS (AID 504865); settings: purified USP1/UAF1, Ub-rhodamine cleavage fluorescence; series mostly up to 114 µM;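 also: rhodamine fluorescence freed from ubiquitin-rhodamine substrate followed over time; top concentration of the series differs between compounds; % is scaled to controls: 0 for no effect and ±100 for the full control effect; nearly all actives have a fitted effect of over 35% in size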
How it was run: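 Kinetic fluorescence assay: 1nM USP1/UAF1, 15 min compound preincubation, then 150nM Ub-Rho; 480/540 nm.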

[5] = molecular target: 3',5'-cyclic-AMP phosphodiesterase 4B (Homo sapiens) (UniProt Q07343); experiment: qHTS Assay for Inhibitors of PDE-IV (AID 607; active = well fitted activation curve with a large enough effect in the main read-out, with a control signal flat, not every such curve was filed as active; also: % of control where 0% means no effect); settings: HEK293 ACTOne CNG channel cells, membrane potential fluorescence; series mostly up to 22.9 µM
How it was run: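 ACTOne HEK293 cells carry a modified cAMP-gated CNG channel and express endogenous PDE4; plated 1000 cells/well, compounds up to 22.9 uM final. Membrane-potential dye fluorescence (ex 535/em 590) was read; parental cells received 10 uM forskolin + 100 uM RO 20-1724.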

[6] = molecular target: Luciferin 4-monooxygenase (Photinus pyralis) (UniProt P08659); experiment: Biochemical firefly luciferase enzyme assay for NPC (AID 624030);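 also: purified P. pyralis luciferase at 10 nM with luciferin and ATP substrate; 0% = DMSO and -100% = full luciferase inhibition by PTC124 control; nearly all actives have a fitted effect of over 70% in size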; settings: purified P. pyralis luciferase, luminescence, 5 min; series mostly up to 24.9 µM
How it was run: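 Purified P. pyralis luciferase at 10 nM in 50 mM Tris Acetate (final), luminescence read within 5 minutes of enzyme addition to compounds. Activity normalised to PTC124 versus DMSO; concentration-response curves classed by r2, magnitude and activity.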

[7] = qHTS profiling for inhibitors of Plasmodium falciparum proliferation (AID 504749);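 also: 0% = DMSO vehicle and full inhibition = artemisinin control; nearly all actives have a fitted effect of over 60% in size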; settings: P. falciparum in erythrocytes, SYBR Green DNA, 72 h, at 12.8 µM (top of the series)
How it was run: (§1)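 P. falciparum-infected erythrocytes (0.3% parasitemia, 2.5% hematocrit) incubated with compound 72 h at 37 C, 5% CO2. Parasite DNA detected by SYBR Green after lysis, overnight at room temperature; normalised to 0.29 uM artemisinin and DMSO.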

3D7 = experiment: as above; settings: P. falciparum in erythrocytes, SYBR Green DNA, 72 h; series mostly up to 12.8 µM
How it was run: as §1

C2A = experiment: as above; settings: P. falciparum in erythrocytes, SYBR Green DNA, 72 h; series mostly up to 12.8 µM
How it was run: as §1

CP217 = experiment: as above; settings: P. falciparum in erythrocytes, SYBR Green DNA, 72 h; series mostly up to 12.8 µM
How it was run: as §1

CP237 = experiment: as above; settings: P. falciparum in erythrocytes, SYBR Green DNA, 72 h; series mostly up to 12.8 µM
How it was run: as §1

CP238 = experiment: as above; settings: P. falciparum in erythrocytes, SYBR Green DNA, 72 h; series mostly up to 12.8 µM
How it was run: as §1

CP252 = experiment: as above; settings: P. falciparum in erythrocytes, SYBR Green DNA, 72 h; series mostly up to 12.8 µM
How it was run: as §1

CP291 = experiment: as above; settings: P. falciparum in erythrocytes, SYBR Green DNA, 72 h; series mostly up to 12.8 µM
How it was run: as §1

CP297 = experiment: as above; settings: P. falciparum in erythrocytes, SYBR Green DNA, 72 h; series mostly up to 12.8 µM
How it was run: as §1

ECU = experiment: as above; settings: P. falciparum in erythrocytes, SYBR Green DNA, 72 h; series mostly up to 12.8 µM
How it was run: as §1

HB3 = experiment: as above; settings: P. falciparum in erythrocytes, SYBR Green DNA, 72 h; series mostly up to 12.8 µM
How it was run: as §1

PAD = experiment: as above; settings: P. falciparum in erythrocytes, SYBR Green DNA, 72 h; series mostly up to 12.8 µM
How it was run: as §1

PC26 = experiment: as above; settings: P. falciparum in erythrocytes, SYBR Green DNA, 72 h; series mostly up to 12.8 µM
How it was run: as §1

SC27B = experiment: as above; settings: P. falciparum in erythrocytes, SYBR Green DNA, 72 h; series mostly up to 12.8 µM
How it was run: as §1

[8] = measured here: cell count channel max response
[9] = measured here: lipid channel max response

Sequence of Glucocorticoid receptor (Homo sapiens) (P04150 whole entry, looked up, the tested form may be a part): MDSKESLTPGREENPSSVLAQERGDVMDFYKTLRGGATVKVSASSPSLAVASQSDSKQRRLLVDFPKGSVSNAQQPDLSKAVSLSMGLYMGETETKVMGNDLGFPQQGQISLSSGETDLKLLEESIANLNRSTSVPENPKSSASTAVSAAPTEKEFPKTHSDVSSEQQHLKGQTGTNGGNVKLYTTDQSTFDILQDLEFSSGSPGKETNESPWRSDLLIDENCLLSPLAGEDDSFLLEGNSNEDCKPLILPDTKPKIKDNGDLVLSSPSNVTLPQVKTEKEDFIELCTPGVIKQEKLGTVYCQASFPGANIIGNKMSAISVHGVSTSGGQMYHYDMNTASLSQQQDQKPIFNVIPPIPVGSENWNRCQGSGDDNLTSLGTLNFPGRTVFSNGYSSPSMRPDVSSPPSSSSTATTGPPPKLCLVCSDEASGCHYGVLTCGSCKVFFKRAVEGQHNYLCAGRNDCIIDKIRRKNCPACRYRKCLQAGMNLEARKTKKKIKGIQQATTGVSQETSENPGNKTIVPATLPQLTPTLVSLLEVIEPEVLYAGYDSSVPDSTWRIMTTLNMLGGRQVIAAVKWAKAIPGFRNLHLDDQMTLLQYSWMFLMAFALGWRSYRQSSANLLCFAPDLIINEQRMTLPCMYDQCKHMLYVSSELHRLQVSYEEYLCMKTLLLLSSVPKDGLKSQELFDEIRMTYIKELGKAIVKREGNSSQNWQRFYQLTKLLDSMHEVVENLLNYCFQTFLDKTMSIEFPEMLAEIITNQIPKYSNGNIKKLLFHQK
Sequence of Ubiquitin carboxyl-terminal hydrolase 1 (Homo sapiens) (O94782 whole entry, looked up): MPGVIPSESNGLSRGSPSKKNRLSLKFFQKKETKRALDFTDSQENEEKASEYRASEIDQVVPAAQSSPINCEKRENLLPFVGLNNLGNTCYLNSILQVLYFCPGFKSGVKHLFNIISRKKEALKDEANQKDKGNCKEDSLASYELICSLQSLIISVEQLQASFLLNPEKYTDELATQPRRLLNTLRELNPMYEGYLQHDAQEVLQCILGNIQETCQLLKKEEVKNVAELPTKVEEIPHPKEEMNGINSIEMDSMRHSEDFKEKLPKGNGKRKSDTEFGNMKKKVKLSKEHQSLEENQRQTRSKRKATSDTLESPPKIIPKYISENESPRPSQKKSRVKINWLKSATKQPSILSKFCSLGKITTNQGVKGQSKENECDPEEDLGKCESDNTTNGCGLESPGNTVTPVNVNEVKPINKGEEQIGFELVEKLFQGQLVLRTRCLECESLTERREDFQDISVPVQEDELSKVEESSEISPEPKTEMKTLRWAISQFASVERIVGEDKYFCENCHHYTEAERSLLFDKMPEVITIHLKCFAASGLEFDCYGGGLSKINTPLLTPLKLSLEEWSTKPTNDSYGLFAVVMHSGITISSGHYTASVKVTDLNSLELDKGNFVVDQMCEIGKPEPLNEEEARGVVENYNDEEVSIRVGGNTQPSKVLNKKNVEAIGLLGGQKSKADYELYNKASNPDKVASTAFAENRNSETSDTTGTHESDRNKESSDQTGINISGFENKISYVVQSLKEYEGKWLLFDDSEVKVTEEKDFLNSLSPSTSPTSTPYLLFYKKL
Sequence of 3',5'-cyclic-AMP phosphodiesterase 4B (Homo sapiens) (Q07343 whole entry, looked up): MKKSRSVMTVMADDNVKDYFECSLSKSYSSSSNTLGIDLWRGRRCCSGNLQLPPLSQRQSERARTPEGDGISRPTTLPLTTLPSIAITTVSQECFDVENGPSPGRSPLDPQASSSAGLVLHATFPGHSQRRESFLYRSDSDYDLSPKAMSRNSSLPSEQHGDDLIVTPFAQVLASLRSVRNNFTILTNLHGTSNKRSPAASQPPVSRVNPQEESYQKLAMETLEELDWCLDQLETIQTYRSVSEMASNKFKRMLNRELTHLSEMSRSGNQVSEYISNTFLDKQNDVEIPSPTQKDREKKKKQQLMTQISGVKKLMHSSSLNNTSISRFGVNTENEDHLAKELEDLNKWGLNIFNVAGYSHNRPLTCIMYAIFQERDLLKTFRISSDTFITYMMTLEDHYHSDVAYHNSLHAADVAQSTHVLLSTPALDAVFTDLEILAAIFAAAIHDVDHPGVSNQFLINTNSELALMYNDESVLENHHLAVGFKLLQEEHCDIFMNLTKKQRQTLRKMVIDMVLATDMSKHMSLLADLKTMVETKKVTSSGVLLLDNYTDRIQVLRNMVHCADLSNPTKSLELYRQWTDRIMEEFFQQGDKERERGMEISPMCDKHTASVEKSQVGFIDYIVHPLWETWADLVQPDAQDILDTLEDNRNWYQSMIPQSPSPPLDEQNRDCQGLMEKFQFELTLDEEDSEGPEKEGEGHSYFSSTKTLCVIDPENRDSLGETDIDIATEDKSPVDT
Sequence of Luciferin 4-monooxygenase (Photinus pyralis) (P08659 whole entry, looked up): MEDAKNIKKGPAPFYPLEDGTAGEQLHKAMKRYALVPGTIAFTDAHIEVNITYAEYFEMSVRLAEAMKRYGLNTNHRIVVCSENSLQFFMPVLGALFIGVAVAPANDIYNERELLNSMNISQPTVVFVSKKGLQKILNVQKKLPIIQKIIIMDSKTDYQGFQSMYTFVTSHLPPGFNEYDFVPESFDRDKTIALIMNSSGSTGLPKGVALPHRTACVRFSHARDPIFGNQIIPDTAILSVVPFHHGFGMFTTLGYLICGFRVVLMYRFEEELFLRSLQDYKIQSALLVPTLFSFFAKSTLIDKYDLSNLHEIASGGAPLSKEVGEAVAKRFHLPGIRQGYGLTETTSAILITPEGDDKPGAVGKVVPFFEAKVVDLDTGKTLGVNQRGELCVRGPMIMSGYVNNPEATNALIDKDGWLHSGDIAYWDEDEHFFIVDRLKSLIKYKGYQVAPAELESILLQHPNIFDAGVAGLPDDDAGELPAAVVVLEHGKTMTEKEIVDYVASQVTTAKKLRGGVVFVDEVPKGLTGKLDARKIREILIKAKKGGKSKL

C1CCC(C(C[C@@H]2CCCCN2)C2CCCCC2)CC1
-15.6%: max response [3, 9]
inactive: Potency [1] > 20.6 µM | Potency [2] | activity change, negative = inhibition ([3]; at 25.7 µM (top of the series)) -4.85% | Potency [4]
-11.9%: max response [3, 8]

CC=C(/C(=C/C)c1ccc(O)cc1)c1ccc(O)cc1
-14.6%: max response [3, 8]
inactive: Potency [1] > 20.6 µM | Potency [2] | outcome [5] | activity change, negative = inhibition ([3]; at 25.7 µM (top of the series)) -3.26% | Potency [6] | activity, negative = inhibition ([7]; parasite line A) -1.05% | activity, negative = inhibition ([7]; parasite line B) -9.06% | Potency (3D7) | Potency (C2A) | Potency (CP217) | Potency (CP237) | Potency (CP238) | Potency (CP252) | Potency (CP291) | Potency (CP297) | Potency (ECU) | Potency (HB3) | Potency (PAD) | Potency (PC26) | Potency (SC27B)
-18.3%: max response [3, 9]

FC(F)(F)c1ccccc1-c1ccc2ncnc(NC3CCNCC3)c2c1
inactive: Potency [1] > 46 µM | outcome [5] | activity change, negative = inhibition ([3]; at 57.5 µM (top of the series)) -0.848% | Potency [4]
8.99%: max response [3, 8]
6.31%: max response [3, 9]

C[C@@H](CN1c2ccccc2Sc2ccccc21)N(C)C
inactive: Potency [2] | outcome [5] | activity change, negative = inhibition ([3]; at 25.7 µM (top of the series)) -3.2% | Potency [4]
-10.2%: max response [3, 8]
-13.4%: max response [3, 9]

CO[C@]1(NC(=O)[C@H](C(=O)O)c2ccc(O)cc2)C(=O)N2C(C(=O)O)=C(CSc3nnnn3C)CO[C@H]21
inactive: Potency [1] > 20.6 µM | activity change, negative = inhibition ([3]; at 25.7 µM (top of the series)) -4% | Potency [6] | activity, negative = inhibition ([7]; parasite line A) 8.42% | activity, negative = inhibition ([7]; parasite line B) 2.41% | Potency (3D7) | Potency (C2A) | Potency (CP217) | Potency (CP237) | Potency (CP238) | Potency (CP252) | Potency (CP291) | Potency (CP297) | Potency (ECU) | Potency (HB3) | Potency (PAD) | Potency (PC26) | Potency (SC27B)
-8.95%: max response [3, 9]
-7.15%: max response [3, 8]

Cc1cc2ccc(=O)oc2cc1OC[C@@H](O)C(C)(C)O
13%: max response [3, 8]
inactive: Potency [1] > 46 µM | Potency [2] | outcome [5] | activity change, negative = inhibition ([3]; at 57.5 µM (top of the series)) 5.47%
21.2%: max response [3, 9]

C[C@@H]1O[C@H](O[C@@H]2[C@H](C)O[C@H](O[C@@H]3[C@H](C)O[C@H](O[C@H]4CC[C@]5(C)[C@@H](CC[C@@H]6[C@H]5C[C@@H](O)[C@]5(C)[C@@H](C7=CC(=O)OC7)CC[C@]65O)C4)C[C@@H]3O)C[C@@H]2O)C[C@H](O)[C@@H]1O
2.04%: max response [3, 8]
1.22%: max response [3, 9]
inactive: Potency [1] > 20.6 µM | Potency [2] | outcome [5] | activity change, negative = inhibition ([3]; at 25.7 µM (top of the series)) 0.916% | Potency [4]

O=C(OC[C@@H](O)CO)c1ccccc1Nc1ccnc2cc(Cl)ccc12
9.55%: max response [3, 8]
inactive: Potency [2] | outcome [5] | activity change, negative = inhibition ([3]; at 25.7 µM (top of the series)) -2.54% | Potency [6] | activity, negative = inhibition ([7]; parasite line A) -14.6% | activity, negative = inhibition ([7]; parasite line B) -22.4% | Potency (3D7) | Potency (C2A) | Potency (CP217) | Potency (CP237) | Potency (CP238) | Potency (CP252) | Potency (CP291) | Potency (CP297) | Potency (ECU) | Potency (HB3) | Potency (PC26) | Potency (SC27B)
3.2%: max response [3, 9]

O=C1C=CC(=O)c2c1ccc1c2ccc2ccccc21
inactive: Potency [1] > 20.6 µM | Potency [2] | outcome [5] | activity change, negative = inhibition ([3]; at 25.7 µM (top of the series)) -0.997%
-3.16%: max response [3, 9]
-0.715%: max response [3, 8]
